Assay outcomes: PubChem, National Center for Advancing Translational Sciences (NCATS)
TDP1 cell noCPT – qHTS for Inhibitors of human tyrosyl-DNA phosphodiesterase 1 (TDP1): qHTS in cells in absence of CPT; DT40 Tdp1-/- hTDP1 cells, no CPT, ATP luminescence, 48 h; Potency, µM (doses to about 46.2 µM), for the others: at the top dose activity change, negative = growth inhibition, most hits filed as inhibitors; 15% of 420,000 active; also: % is scaled to controls: 0 for no effect and ±100 for the full control effect; nearly all actives have a fitted effect of over 55% in size
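Luminescent ATP content (CellTiter-Glo) served as the growth readout. Knockout chicken DT40 cells expressing human TDP1 were exposed to compounds without camptothecin for a minimum 48 hr at 37 °C.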
DT40 TDP1 CPT – growth inhibition of DT40 Tdp1-/-;hTDP1 cells with camptothecin (screen for TDP1 inhibitors). chicken DT40 Tdp1-/-;hTDP1 cells + 20 nM CPT, ATP luminescence, 48 h. Potency, µM (doses to about 46.2 µM), for the others: at the highest dose activity change, negative = growth inhibition, hits mostly inhibitors. 12% of 420,000 active. AID 686979; also: % is scaled to controls: 0 for no effect and ±100 for the full control effect; nearly all actives have a fitted effect of over 55% in size
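Chicken DT40 Tdp1-/- cells complemented with human TDP1, 400 cells/well, exposed to compounds plus 20 nM camptothecin for at least 48 h at 37 C; viability read as ATP content by CellTiter-Glo luminescence.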
TDP1 block – TDP1 (human) enzyme inhibition. recombinant TDP1, AlphaScreen DNA substrate cleavage. Potency, µM (top dose mostly 130 µM), inactives show top-dose activity change, negative = inhibition, usual class: inhibitors. Q9NUW8. 0.28% of 350,000 active; also: % is scaled to controls: 0 for no effect and ±100 for the full control effect; nearly all actives have a fitted effect of over 40% in size
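E. coli-derived human Tdp1, 1 nM final. Cpd preinc 15 min RT; substrate 15 nM final, 5 min RT; AS bead mix 10 ug/ml final, 10 min RT. Signal loss = tyrosine-FITC cleavage. No-enzyme wells = max signal.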
ClpP mod – qHTS Assay for Activators of ClpP | purified B. subtilis ClpP, FRET peptide cleavage, 20 min | ATP-dependent Clp protease proteolytic subunit (Bacillus subtilis (strain 168)), P80244 | AID 651965, 2013 | Potency, µM (titrated, usually from 57.5 µM), for the others: top-dose activity change, negative = active | 1.9% of 340,000 active; active = well fitted falling curve with a large enough effect; inconclusive = small, poorly fitted or top-dose-only effect; inactive = no such curve, though single readings can be large or run the other way; also: the source files actives as falling curves though it sought activators and does not explain the sign; nearly all actives have a fitted effect of over 65% in size
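Buffer: 100 mM Tris/HCl pH8, 100 mM KCl, 0.05% low protease BSA, 2.5% glycerol, 0.01% Tween-20. ClpP 10 microg/mL final; 20 min RT; delta FRET normalized to ADEP and DMSO controls.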
Numbers without * were called inactive; ? = inconclusive; / = no result given; [ ] = another dose, or the depositor's remark. The list is not random: actives were taken first. Their share in the collection is about 17%. Unless noted, calls follow the shape of the dose curve; as a rule, active = well fitted curve in the direction sought with a large enough effect; inconclusive = small, poorly fitted or top-dose-only effect, or another doubt; inactive = no such curve, though single readings can be large; an effect the other way counts as inactive or inconclusive. Potency is read from the fitted curve at half-maximal effect.

SMILES	TDP1 cell noCPT	DT40 TDP1 CPT	TDP1 block	ClpP mod
COC(=O)c1ccccc1NC(=O)CN(C)S(=O)(=O)c1ccc(OC)c(C)c1	?	23µM*	5%	-12%
CCn1c(=O)cc(OCC(=O)N(C)C2CCCCC2)c2ccccc21	-2%	?	1%	-3%
O=C(c1cc2c(c(-c3cccc(-c4ccncc4)c3)n1)[C@H](CCO)N(C(=O)c1ccc3c(c1)OCO3)C2)N1CCOCC1	-8%	?	/	1%
Oc1ccccc1N=Nc1nc(-c2ccccc2)c(-c2ccccc2)[nH]1	2.9µM*	2.6µM*	13%	-2%
CCS(=O)(=O)NCCc1sc2nc(-c3ccc(OC)cc3)nn2c1C	21µM*	?	0%	-2%
CC(C)CCNC(=O)CN1C(=O)c2cccnc2Oc2ccccc21	-18%	-4%	-3%	-1%
CCOC(=O)c1cccnc1SCc1cc(=O)n2ccccc2n1	?	-36%	0%	32µM*
C[C@H]1C[C@@H]2[C@H]3CCC4=CC(=O)C=C[C@@]4(C)[C@@]3(Cl)[C@@H](O)C[C@]2(C)[C@]1(OC(=O)c1ccco1)C(=O)CCl	/	/	5%[56.1 µM]	/
COC(=O)c1ccc(NC(=O)c2ccccc2NS(C)(=O)=O)cc1	?	?	6%	-2%
O=S(=O)(c1cccs1)N1CCN(CC(O)COc2cccc(Br)c2)CC1 (stereo not drawn)	?	21µM*	1%	-3%
COc1cccc(/C=C/C(=O)OCC(=O)Nc2nnc(-c3ccccc3)o2)c1	-3%	-4%	-5%	/
CN(C)S(=O)(=O)c1cccc(NC(=O)COC(=O)CCSc2ccc(Cl)cc2)c1	-16%	18%	4%	-1%
CN1CCC(=O)N(C(CSc2ccc(Br)cc2)Cc2ccccc2)CC1 (stereo not drawn)	/	/	14%	/
COCc1ccc(CN2CCCC(CO)(Cc3cccc(OC)c3)C2)o1 (stereo not drawn)	-43%	?	4%	-5%
COc1cc(NC(=O)c2ccc(-c3cccnc3)c3ccoc23)cc(OC)c1OC	6.5µM*	13µM*	/	?
CN(C)C(=S)N=c1ssc(=S)n1Cc1cccnc1	2.6µM*	1.8µM*	/	2%
COc1ccccc1NC(=O)c1cccs1	-10%	-6%	4%	-2%
Cc1ccc(C(=O)NCc2ccc(F)cc2)cc1NC(=O)c1nsc2ccccc12	23µM*	?	3%	81%
CN(Cc1ccccc1)C(=O)C1CCN(S(=O)(=O)c2cc([N+](=O)[O-])ccc2Cl)CC1	23µM*	?	14%	-2%
CC1(C(=O)NS(=O)(=O)c2ccc(C#N)cc2)CCN1C(=O)Cc1ccsc1 (stereo not drawn)	-11%	-15%	/	-2%
COC(CNS(=O)(=O)c1ccc(S(=O)(=O)NC2CC2)cc1)OC	21%	-3%	/	1%
CCn1c(=NC(=O)c2ccc3c(c2)OCCO3)sc2c(C)ccc(OC)c21	23µM*	?	3%	4%
C#Cc1ccc(NC(=O)C2(C)CCN2C(=O)Cc2ccc(C(C)(C)C)cc2)cc1 (stereo not drawn)	?	21µM*	/	-2%
Cc1ccc(S(=O)(=O)Nc2cc(C(=O)O)ccc2N2CCCCC2)cc1	-20%	1%	2%	-2%
CCOC(=O)C1=C[C@@H](c2ccccc2)N(S(=O)(=O)c2ccc(C)cc2)[C@H]1c1ccccc1Cl	26µM*	?	/	-5%
Cc1cccc(-n2c(SC(C)C(=O)O)nc3sc4c(c3c2=O)CCCC4)c1 (stereo not drawn)	13%	?	/	-2%
Cc1cc(C)n(CCC(=O)Nc2ccc3c(c2)OCCO3)n1	-3%	-2%	1%	-3%
O=C(N/N=C/c1ccc(-c2ccccc2Cl)o1)c1ccccc1	18µM*	15µM*	5%	/
CC[C@@]1(O)C(=O)OCc2c1cc1n(c2=O)Cc2cc3c(CN(C)C)c(O)ccc3nc2-1	0.18µM*	0.15µM*	-13%[56.1 µM]	29%
